Common to all, as to assay: yeast three-hybrid, YBZ-1, SC-Leu-His + 0.5 mM 3-AT, 4 days
Conditions in all cases: tags: N-Gal4 AD-HA kept; label: inside an RPR1-promoter hybrid RNA with tandem MS2 sites; ssRNA

In one assay the target is PUM1 PUF domain R8-CHK (Homo sapiens, UniProt Q14671 828-1176, N1122C;Y1123H;Q1126K). The essentials:
(§1)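 Pumilio-1 PUF domain libraries, randomized (NNK) at the three base-contacting residues of each repeat, were co-expressed with matching RNA elements from a centromeric plasmid in strain YBZ-1 (LexA–MS2 coat fusion, HIS3 reporter). Transformants were plated on SC-Leu (input) and SC-Leu-His + 0.5 mM 3-AT (selection) for four days, and repeat regions were PCR-amplified and Illumina-sequenced. The interaction score is the log2 change in variant frequency from input to selection, with pseudocount 1 where absent.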

A further assay has as its target PUM1 PUF domain R8-NYP (Homo sapiens, UniProt Q14671 828-1176, Q1126P). The method, boiled down:
as §1

Another assay has as its target T1, PUM1 PUF domain R6-MFR (Homo sapiens, UniProt Q14671 828-1176, N1043M;Y1044F;Q1047R).
T1 sequence: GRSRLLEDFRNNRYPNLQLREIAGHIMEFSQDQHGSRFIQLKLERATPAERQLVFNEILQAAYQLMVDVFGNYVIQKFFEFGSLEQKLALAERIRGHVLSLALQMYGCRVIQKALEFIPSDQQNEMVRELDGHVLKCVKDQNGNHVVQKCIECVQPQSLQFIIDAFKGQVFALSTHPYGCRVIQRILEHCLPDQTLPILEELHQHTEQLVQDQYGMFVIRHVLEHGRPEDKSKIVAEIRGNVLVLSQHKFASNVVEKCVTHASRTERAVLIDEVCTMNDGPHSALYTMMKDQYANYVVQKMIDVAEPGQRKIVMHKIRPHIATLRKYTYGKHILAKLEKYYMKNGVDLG
The method, boiled down: as §1

In a further assay the target is T2, PUM1 PUF domain R6-NYL (Homo sapiens, UniProt Q14671 828-1176, Q1047L).
T2 sequence: T1 sequence with M216N, F217Y, R220L
The method, boiled down:
as §1

The next assay deals with T3, PUM1 PUF domain R6-LWS (Homo sapiens, UniProt Q14671 828-1176, N1043L;Y1044W;Q1047S).
T3 sequence: T1 sequence with M216L, F217W, R220S
The essentials: as §1

The next assay has as its target PUM1 PUF domain R3-RCA (Homo sapiens, UniProt Q14671 828-1176, C935R;R936C;Q939A). The method, boiled down:
as §1

The target of a further assay is PUM1 PUF domain R5-DIR (Homo sapiens, UniProt Q14671 828-1176, C1007D;R1008I;Q1011R). The essentials: as §1

Positions count from the first letter of the chain named.

In the case of “GGCUAGAACUAGUGGAUCCCCCGGCGCCCGGCGGCUCGAGCCCGGGUAAGCGUAAAUAGUCUGCAUGCCGCCGGGCGCCAUGCCUGCAGGUCGACUCUAGAAAACAUG”, the binding signal in the assay with PUM1 PUF domain R8-CHK is 3.49 log2 enrichment (interaction score).

On to “GGCUAGAACUAGUGGAUCCCCCGGCGCCCGGCGGCUCGAGCCCGGGUAAGUGUAAAUAGUCUGCAUGCCGCCGGGCGCCAUGCCUGCAGGUCGACUCUAGAAAACAUG”, for which the binding signal with PUM1 PUF domain R8-NYP is 3.16 log2 enrichment (interaction score); with PUM1 PUF domain R6-MFR, 6.1 log2 enrichment (interaction score); in the assay with PUM1 PUF domain R6-NYL it was 5.52 log2 enrichment (interaction score); with PUM1 PUF domain R6-LWS, 6 log2 enrichment (interaction score).

Consider “GGCUAGAACUAGUGGAUCCCCCGGCGCCCGGCGGCUCGAGCCCGGGUAAGUGUAAUUAGUCUGCAUGCCGCCGGGCGCCAUGCCUGCAGGUCGACUCUAGAAAACAUG”, for which, in the assay with PUM1 PUF domain R3-RCA, the binding signal is 3.42 log2 enrichment (interaction score).

“GGCUAGAACUAGUGGAUCCCCCGGCGCCCGGCGGCUCGAGCCCGGGUAAGUGUCAAUAGUCUGCAUGCCGCCGGGCGCCAUGCCUGCAGGUCGACUCUAGAAAACAUG”: the binding signal with PUM1 PUF domain R5-DIR is 3.11 log2 enrichment (interaction score).

As for “GGCUAGAACUAGUGGAUCCCCCGGCGCCCGGCGGCUCGAGCCCGGGUAAGUGAAAAUAGUCUGCAUGCCGCCGGGCGCCAUGCCUGCAGGUCGACUCUAGAAAACAUG”, in the assay with PUM1 PUF domain R6-LWS, the binding signal is 4.85 log2 enrichment (interaction score).

The record behind these values is paper PMC8384837, “Expanding the binding specificity for RNA recognition by a PUF domain”.
